Each structure is given as a SMILES string. Hit rate of the full screen: of about 1,300 compounds, about 420 (32%) were called active. Not shown: some 32% with an inconclusive outcome. Calls follow the shape of the dose curve; as a rule, active = well fitted inhibition curve with a large enough effect; inconclusive = small, poorly fitted or top-dose-only effect; inactive = no such curve, though single readings can be large or run the other way. The list shows a part of the results.
% is scaled to controls: 0 for no effect and ±100 for the full control effect; potency is read from the fitted curve at half-maximal effect.

This assay deals with C-terminal-binding protein 1 (Homo sapiens) (UniProt Q13363). In words: qHTS for Inhibitors of the Phosphatase Activity of Eya2: Carboxyl-terminal binding protein (CtBP) Counterscreen for Cherry-picked Compounds. Also: nearly all actives have a fitted effect of over 65% in size. Conditions: purified protein-protein binding, AlphaScreen, 3 h; series mostly up to 46.1 µM; activity change, negative = inhibition: at the top concentration. An outline of the steps:
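AlphaScreen using 25 nM GST-E1A with 25 nM CtBP-6xHIS; compounds at 2.5 nM–46 uM final, 2 h at room temperature, then donor/acceptor beads (20 ug/mL) for 1 h in the dark. Signal normalized to E1A peptide inhibitor (maximum inhibition) and DMSO.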
Background: qHTS replaces the single test concentration by a dilution series.
For `COc1ccc(CNC(=O)c2sc(=O)n(Cc3cc(Cl)ccc3OC)c2C)cc1`, the “activity change, negative = inhibition” value is -17.4% (inactive).

For the compound `Cc1ccc(NC(=O)/C=C/c2ccc3c(c2)OCO3)cc1S(=O)(=O)N1CCOCC1`, the Potency is 6.75 µM (active).

Take `Cc1nc(COC(=O)c2c(C)nn(-c3ccccc3)c2C)cs1`: the “activity change, negative = inhibition” value was 5.54% (inactive).

In the case of `COc1ccc(NC(=O)CSc2ccc(-c3ccccn3)nn2)cc1OC`, the Potency is 3.79 µM (active).

In the case of `O=C(Nc1ccc(S(=O)(=O)Nc2cnc3ccccc3n2)cc1)c1ccc(Cl)c([N+](=O)[O-])c1`, the Potency is 2.13 µM (active).

For the compound `O=C(Nc1cccc(O)c1)c1cccc(C(=O)Nc2cccc(O)c2)c1`, the Potency is 8.49 µM (active).

For `O=C(NCc1ccc2c3c(cccc13)C(=O)N2)c1cccs1`, the “activity change, negative = inhibition” value was -16.3% (inactive).

Consider `COc1ccc(CN(CCN(C)C)c2ccccn2)cc1`, for which the “activity change, negative = inhibition” value is 5.67% (inactive).

Take `COc1ccc(C(=O)Nc2cc(OC)c(NC(=O)Nc3ccccc3)cc2OC)cc1`: the “activity change, negative = inhibition” value was -9.63% (inactive).

For `CCNC(=O)/C(C#N)=C/c1c(N2CCN(c3ccccc3)CC2)nc2c(C)cccn2c1=O`, the Potency is 12 µM (active).

As to `CCC(=O)NC(c1cccs1)c1cc(Cl)c2cccnc2c1O` (stereo unspecified), the Potency was 1.69 µM (active).

As for `Cc1c(C(=O)O)c(O)cc2c1C(=O)c1c(O)c([C@H]3O[C@H](CO)[C@@H](O)[C@H](O)[C@H]3O)c(O)c(O)c1C2=O`, the Potency was 19 µM (active).

`COc1ccc(NC(=O)/C(C#N)=C/c2ccc(-c3ccc(Cl)c(C(=O)O)c3)o2)cc1`: the Potency was 19 µM (active).

With `N#Cc1ccc(C(=O)N2CCC3CC2c2cc(-c4ccccc4)ccc23)cc1` (stereo unspecified), the “activity change, negative = inhibition” value is -9.92% (inactive).

Turning to `O=C(NNC(=O)c1cc2cc(Br)ccc2oc1=O)c1ccc(O)cc1`, the “activity change, negative = inhibition” value is 24.4% (inactive).

For the compound `CC(=O)Nc1ccc(S(=O)(=O)NC2=C(N3CCN(Cc4ccccc4)CC3)C(=O)c3ccccc3C2=O)cc1`, the Potency was 16.9 µM (active).

Consider `O=C(O)CCCCCNS(=O)(=O)c1cccc2c1C(=O)c1ccccc1C2=O`, for which the Potency was 5.36 µM (active).

`CN(C)c1ccc(C=C2C=Cc3ccccc32)cc1`: the Potency was 7.57 µM (active).

For `O=C1c2ccccc2C(=O)c2c(Nc3ccc(CCO)cc3)ccc(O)c21`, the Potency was 6.01 µM (active).

For `O=C(Nc1cc([N+](=O)[O-])ccc1O)c1cccc(C(=O)Nc2cc([N+](=O)[O-])ccc2O)c1`, the Potency was 6.01 µM (active).

For `CCCC(=O)NC(=S)Nc1sc2c(c1C(N)=O)CCC2`, the “activity change, negative = inhibition” value is 34.4% (inactive).

As for `Cc1c(C(=O)/C=C/N(C)C)nnn1-c1ccc(Cl)cc1Cl`, the “activity change, negative = inhibition” value was 3.68% (inactive).

Take `CCCCC1=CC2=C(c3ccco3)C(=O)C(C)(OC(=O)c3ccc(OC)cc3)C(=O)C2=CN1CCc1ccccn1` (stereo unspecified): the “activity change, negative = inhibition” value is -24.5% (inactive).

For the compound `O=C(O)c1ccc(N/N=C/c2cc3cc4c(cc3nc2Cl)OCCO4)cc1`, the “activity change, negative = inhibition” value was -22% (inactive).

In the case of `Cc1ccc(-n2[nH]c(C)c(C=Nc3ccc(S(=O)(=O)Nc4nccs4)cc3)c2=O)cc1C`, the Potency was 7.57 µM (active).

For the compound `CCN(CC)c1ccc(/C=C2\C=Cc3ccccc32)cc1`, the Potency was 7.57 µM (active).

`O=S(=O)(Nc1nccs1)c1ccc(NCc2cc(Br)cc(Br)c2O)cc1`: the Potency was 1.9 µM (active).

With `COc1cccc(N2CCN(c3ccc4nnc(CCC(=O)Nc5cccc(C(C)=O)c5)n4n3)CC2)c1`, the “activity change, negative = inhibition” value was 13.8% (inactive).

As for `CC(=O)Nc1ccc(S(=O)(=O)Nc2ccc(N3CCCCC3)cc2)cc1`, the Potency is 8.49 µM (active).

Turning to `CN1C(=O)/C(=C2\SC(=S)N(NC(=O)c3cccnc3)C2=O)c2ccccc21`, the Potency was 15.1 µM (active).

Regarding `COc1cccc(C(=O)Nc2cccc(-c3ccc4nncn4n3)c2)c1OC`, the Potency is 13.5 µM (active).

For the compound `C[n+]1ccc(/C=C/c2cc[n+](C)c3ccccc23)c2ccccc21`, the Potency is 15.1 µM (active).

Turning to `Cc1cc(=O)n2[nH]c(Nc3cccc(Cl)c3)nc2n1`, the “activity change, negative = inhibition” value is 1.73% (inactive).

Take `CCOC(=O)C1CCN(C2=C(NS(=O)(=O)c3ccc(Br)cc3)C(=O)c3ccccc3C2=O)CC1`: the Potency was 5.36 µM (active).

Turning to `CCOC(=O)c1cc(-c2ccc(N3CCOCC3)cc2)nn1-c1ccccc1C(=O)O`, the “activity change, negative = inhibition” value is 1.17% (inactive).

`O=S(=O)(NCCSCc1ccc(Cl)c(Cl)c1)c1ccc2c(c1)OCCO2`: the “activity change, negative = inhibition” value was -3.24% (inactive).

(Values after PubChem BioAssay AID720541 (National Center for Advancing Translational Sciences (NCATS), 2013).)
